Assay results reported in the supplement of paper PMC6089552.
In all, about 3,200 compounds went through this assay and about 300 (9.4%) showed activity. The sample holds actives, similar compounds and a random draw of the others, so the mix is not that of the screen.

System: A673/TR/shEF
Test: cell viability (LOESS-normalised, relative to median of negative controls) (log2 ratio); higher = more viable cells (less compound effect), active = hit call of the paper (over 3 MAD below the median)
Conditions: treatment time: 72 h
In short: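 Doxycycline, present or absent from 24 h before compounds, was used to induce EWS-FLI1 shRNA knockdown in A673/TR/shEF Ewing sarcoma cells at 1,500 per well in 384-well plates. Cells then received library compounds at two or more concentrations, or DMSO controls, for three days. Viability was measured by CellTiter-Glo luminescence on an Envision reader, and per-plate LOESS correction, division by the negative-control median and log2 transformation followed.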

[1] = 0.25 µM, library screen: screen1, EWS-FLI1 expression: high (no doxycycline)
[2] = 0.25 µM, library screen: screen1, EWS-FLI1 expression: low (doxycycline-induced shRNA knockdown)
[3] = 2.5 µM, library screen: screen1, EWS-FLI1 expression: high (no doxycycline)
[4] = 2.5 µM, library screen: screen1, EWS-FLI1 expression: low (doxycycline-induced shRNA knockdown)
[5] = 0.103 µM, library screen: screen3, EWS-FLI1 expression: high (no doxycycline)
[6] = 0.103 µM, library screen: screen3, EWS-FLI1 expression: low (doxycycline-induced shRNA knockdown)
[7] = 0.25 µM, library screen: screen2, EWS-FLI1 expression: high (no doxycycline)
[8] = 0.25 µM, library screen: screen2, EWS-FLI1 expression: low (doxycycline-induced shRNA knockdown)
[9] = 0.308 µM, library screen: screen3, EWS-FLI1 expression: high (no doxycycline)
[10] = 0.308 µM, library screen: screen3, EWS-FLI1 expression: low (doxycycline-induced shRNA knockdown)
[11] = 0.926 µM, library screen: screen3, EWS-FLI1 expression: high (no doxycycline)
[12] = 0.926 µM, library screen: screen3, EWS-FLI1 expression: low (doxycycline-induced shRNA knockdown)
[13] = 2.5 µM, library screen: screen2, EWS-FLI1 expression: high (no doxycycline)
[14] = 2.5 µM, library screen: screen2, EWS-FLI1 expression: low (doxycycline-induced shRNA knockdown)
[15] = 2.8 µM, library screen: screen3, EWS-FLI1 expression: high (no doxycycline)
[16] = 2.8 µM, library screen: screen3, EWS-FLI1 expression: low (doxycycline-induced shRNA knockdown)
[17] = 8.3 µM, library screen: screen3, EWS-FLI1 expression: high (no doxycycline)
[18] = 8.3 µM, library screen: screen3, EWS-FLI1 expression: low (doxycycline-induced shRNA knockdown)
[19] = 25 µM, library screen: screen3, EWS-FLI1 expression: high (no doxycycline)
[20] = 25 µM, library screen: screen3, EWS-FLI1 expression: low (doxycycline-induced shRNA knockdown)
[21] = 0.025 µM, library screen: screen2, EWS-FLI1 expression: high (no doxycycline)
[22] = 0.025 µM, library screen: screen2, EWS-FLI1 expression: low (doxycycline-induced shRNA knockdown)
[23] = 25 µM, library screen: screen2, EWS-FLI1 expression: high (no doxycycline)
[24] = 25 µM, library screen: screen2, EWS-FLI1 expression: low (doxycycline-induced shRNA knockdown)

Measured: cell viability (log2)

CC(C)c1c(O)ccc2c1CC[C@H]1[C@@](C)(CO)CCC[C@]21C
inactive: [1] 0.0632 | [2] 0.204 | [3] 0.124 | [4] 0.239

CC(C(=O)O)c1cccc(C(=O)c2ccccc2)c1 (stereo not given)
inactive: [5] 0.106 | [6] 0.0412 | [1] 0.12 | [2] -0.0201 | [7] 0.204 | [8] 0.13 | [9] 0.093 | [10] 0.102 | [11] 0.0295 | [12] 0.058 | [3] 0.103 | [4] 0.0158 | [13] 0.122 | [14] 0.173 | [15] 0.145 | [16] 0.11 | [17] 0.0932 | [18] 0.0536 | [19] 0.0365 | [20] 0.131

COC(=O)Nc1nc2ccc(Sc3ccccc3)cc2[nH]1
active: [15] -0.667 | [17] -1.42 | [18] -0.611 | [23] -2.26 | [24] -0.937 | [19] -1.77 | [20] -0.629
inactive: [21] 0.076 | [22] 0.0311 | [5] 0.039 | [6] 0.0842 | [1] 0.0605 | [2] 0.108 | [7] 0.237 | [8] 0.0195 | [9] 0.0857 | [10] 0.103 | [11] 0.0228 | [12] 0.0229 | [3] 0.101 | [4] 0.0874 | [13] 0.103 | [14] 0.0543 | [16] -0.0556

COC(=O)Nc1nc2ccc(C(=O)c3ccccc3)cc2[nH]1
active: [3] -1.65 | [4] -0.988 | [13] -2.05 | [14] -0.641 | [23] -3.34 | [24] -1
inactive: [21] 0.179 | [22] 0.0844 | [1] 0.0977 | [2] 0.025 | [7] 0.114 | [8] 0.0886

COC(=O)c1ccccc1
inactive: [1] 0.0726 | [2] 0.05 | [3] 0.155 | [4] 0.0447

COc1ccc(NC(=O)/C(=C/c2cccs2)NC(=O)c2cccs2)cc1
inactive: [1] 0.0675 | [2] 0.0437 | [3] 0.0662 | [4] 0.0201

COC(=O)Nc1nc2ccc(C(=O)c3cccs3)cc2[nH]1
active: [1] -0.83 | [2] -0.22 | [7] -1.12 | [8] -0.105 | [3] -3.46 | [4] -1.25 | [13] -2.04 | [14] -0.699

CC(C(=O)O)c1ccc(C(=O)c2cccs2)cc1 (stereo not given)
inactive: [1] 0.0835 | [2] 0.0129 | [3] 0.155 | [4] -0.0021

CC(=O)O[C@H]1C[C@@H](OC(C)=O)C(C)(C)C2CC(=O)[C@]3(C)C(CC[C@@]4(C)[C@H](C(=O)O)OC(=O)C5OC543)[C@]21C (stereo not given in full)
inactive: [1] 0.123 | [2] 0.114 | [3] 0.0482 | [4] 0.118

CCC(=O)NCC1OC(n2cnc3c(NCc4ccccc4)ncnc32)C(O)C1O (stereo not given)
inactive: [7] 0.0412 | [8] 0.0737 | [13] 0.224 | [14] 0.113

COC(=O)C[C@H]1C(C)(C)C(=O)[C@@H]2CC3=C4CC(OC)O[C@@H](c5ccoc5)[C@]4(C)CCC3[C@@]1(C)C2=O (stereo not given in full)
inactive: [1] 0.115 | [2] 0.14 | [3] 0.0882 | [4] 0.172

COc1ccc(-c2coc3cc(OC(C)=O)cc(OC(C)=O)c3c2=O)cc1
inactive: [1] 0.0854 | [2] -0.00831 | [3] 0.156 | [4] 0.114

COc1c(O)cc2occ(-c3ccc(O)cc3)c(=O)c2c1O
inactive: [1] 0.15 | [2] 0.0261 | [3] 0.0979 | [4] 0.0895

CC(=O)O[C@H]1CC[C@]2(C)[C@H]3CC=C4[C@@H]5CC(C)(C)CC[C@]5(C(=O)O)CC[C@@]4(C)[C@]3(C)CC[C@H]2C1(C)C
inactive: [1] 0.0325 | [2] 0.0553 | [3] 0.0391 | [4] 0.0458

Cc1nnc(C(C)C)n1C1C[C@H]2CC[C@@H](C1)N2CC[C@H](NC(=O)C1CCC(F)(F)CC1)c1ccccc1 (stereo not given in full)
inactive: [5] 0.00773 | [6] 0.0537 | [9] 0.179 | [10] 0.0864 | [11] 0.11 | [12] 0.0142 | [15] 0.152 | [16] 0.0241 | [17] 0.00455 | [18] 0.0886 | [19] 0.0767 | [20] 0.0769

C=C1C(=O)OC2CC1C(OC(C)=O)C/C(C)=C/CC/C(C)=C\CCC2(C)O (stereo not given)
inactive: [1] 0.18 | [2] 0.0249 | [3] 0.0625 | [4] -0.139
